Vc quorum ag-1: inducers of Vibrio cholerae quorum light production without autoinducers, primary screen, BH1578 luxS cqsA deficient, single point. V. cholerae BH1578 lux reporter, luminescence, 6 h. activation, % at 18.7 µM. 350,000 tested, 0.16% active. AID 588436, 2011; in the data active means activation mostly above about 9.7%, no sharp cut-off
Mtb hypoxia rep: PubChem AID 1159583 | M. tuberculosis hypoxia-regulated fluorescent reporter, fluorescence | fluorescence inhibition, % (concentration not given with the values) | 300,000 tested, 0.1% active; in the data active means fluorescence inhibition mostly above about 23%, no sharp cut-off; inactive means mostly below about 17%
Yp Topo-I inh: Yersinia pestis topoisomerase I inhibitors, primary screen, biochemical, cleavage product accumulation, plate reader, single point; activity, % at 10 µM; AID 504884, 2011; Y. pestis Topo-I cleavage product accumulation; 360,000 tested, 0.064% active; in the data active means activity above about 50%, passing the limit was not always enough
Vc quorum ag-2: V. cholerae lux activation without autoinducers – BH1578 luxS cqsA deficient, cherry-pick, plate reader, dose response; shares compounds with Vc quorum ag-1; activation, % at 50 µM; 620 tested, under 10 active; V. cholerae BH1578 lux reporter, luminescence, 6 h; AID 602243, 2012; call rule not given here
Numbers without * were called inactive; i = inactive; x = no result given. Compounds with a hit are over-represented: about 0.29% of the library has one in this group of screens.

SMILES	Vc quorum ag-1	Mtb hypoxia rep	Yp Topo-I inh	Vc quorum ag-2
Cc1cc2c(ncn2C)c(NS(=O)(=O)c2cc(Cl)ccc2Cl)c1C	17*	2	8	0
CC=CC(=O)Nc1cccc(C2=NOC3(C2)CC(C(N)=O)N(C(=O)c2ccc(Cl)cc2)C3)c1 (configuration not stated)	x	0	x	x
CC(=O)C(CC(=O)N1CCCc2ccccc21)C(=O)Nc1ccc(F)cc1 (configuration not stated)	14	x	-3	0
C=CCn1c(=O)c(C(=O)NC(C)c2ccccc2)c(O)c2ccccc21 (configuration not stated)	451*	-1	-1	0
OCc1ccccc1-c1cnc2sc(NCc3ccc(F)cc3)nn12	0	x	9	x
COc1ccc(C2CC(=O)Oc3cc(OC)c(OC)c(OC)c32)cc1 (configuration not stated)	i	-4	-2	x
C=CC[C@@H](CC(=O)N[C@@H](CO)Cc1ccccc1)C(=O)N[C@H](COC(=O)[C@@H](CC=C)Cc1ccc(F)cc1)Cc1c[nH]c2ccccc12	i	x	29	x
CC(=NN=C(c1ccccc1)c1ccccc1)c1cccs1	x	-6	x	x
COc1ccc(C2C3C(=O)N(C(C)(C)C)C(=O)C3[C@]3(Cc4ccccc4)C(=O)N(c4ccc(C(F)(F)F)cc4)C(=O)N23)cc1 (some centres not stated)	x	-6	x	x
Cc1cccc(C2C3C(=O)N(Cc4ccccc4)C(=O)C3[C@]3(Cc4ccc(Cl)cc4)C(=O)N(c4ccccc4)C(=O)N23)c1 (some centres not stated)	x	3	x	x
O=C(O)c1ccccc1N=Nc1c(O)[nH]c(=O)[nH]c1=O	i	7	7	x
CC1Cc2ccccc2N1S(=O)(=O)c1cccc(C(=O)NCc2ccncc2)c1 (configuration not stated)	-1	-11	8	x
O=C(O)C1=CC(C2CC2)CC(OCc2ccc(CO)cc2)O1 (configuration not stated)	x	7	x	x
O=C(NN=Cc1ccc([N+](=O)[O-])cc1)c1ccccc1OCc1ccccc1	x	3	x	x
C=CCn1c(N=Cc2ccc3c(c2)OCO3)nc2ccccc21	x	4	x	x
N#CCSc1ccccc1NC(=O)COC(=O)CCNC(=O)c1ccc([N+](=O)[O-])cc1	9	3	0	0
CCC(=O)NC(c1cccs1)c1cc([N+](=O)[O-])c2cccnc2c1O (configuration not stated)	96*	3	-6	x
CC(=O)NC(=S)Nc1ccc(-c2nc3ccc(C)cc3s2)cc1	i	x	5	x
O=C(O)CCNc1cc(N2CCN(C(=O)c3ccco3)CC2)c2noc3c2c1C(=O)c1ccccc1-3	-1	x	20	x
O=[N+]([O-])c1ccc(-c2nnc3n2CCCCC3)cc1	-1	-1	1	x
COc1ccc(Cl)cc1NC(=O)CN1CCc2ccccc2C1	107*	8	9	278
O=C(Nc1ccccc1-c1ccccc1)C(c1ccccc1)c1ccccc1	-1	0	37	x
CC1=C(C(=O)OC(C)C)C(C=Cc2ccccc2)NC(=O)N1 (configuration not stated)	x	3	x	x
CCOc1ncccc1C(=O)Nc1ccc2c(c1)OCO2	i	x	5	x
COc1ccc(CN(C)C(=O)c2cccc(S(=O)(=O)N3CCN(c4ccccc4)CC3)c2)c(OC)c1OC	6	0	23	x
SMILES	Vc quorum ag-1	Mtb hypoxia rep	Yp Topo-I inh	Vc quorum ag-2
COc1ccc(C(=O)NN=C(C)c2ccc3c(c2)C2C=CCC2C(c2ccccc2)N3)cc1 (configuration not stated)	x	0	x	x
CN1CCN(C(=O)CCN2C(=O)/C(=C/c3ccc(F)cc3)SC2=S)CC1	1	4	2	x
Fc1ccccc1-c1n[nH]c(=S)n1N=Cc1c[nH]c2ccccc12	x	-7	x	x
CC(C)c1ccc(CN2CCSCC2)cc1	i	15	7	x
O=[N+]([O-])c1cccc(S(=O)(=O)Nc2ccc(S(=O)(=O)Nc3nccs3)cc2)c1	i	16	3	x
Cc1ccccc1OCC(=O)NN=Cc1ccc(Sc2nc3ccccc3s2)o1	x	5	x	x
